# According to PubChem BioAssay (NCI):
# About 83,000 compounds went through this panel and 20% of them were active in at least one assay; those are over-represented in the sample as a whole.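 Cells were grown in 96-well plates and exposed to the test compound at a single concentration for 48 hours; results are reported as percent growth, with values below 10 considered active.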 Activity calls are given as the source filed them.
# Tested on: UO-31 renal
# Test: NCI-60 one-dose screen, 48 h (100 = growth as untreated, 0 = no growth, -100 = all killed)
# Conditions: 10 µM unless noted
# Protocol: Growth inhibition of the UO-31 human tumor cell line is measured as a screen for anti-cancer activity. Cells are grown in 96 well plates and exposed to the test compound for 48 hours. Compounds are tested at a single concentration, which is 10^-5 M for most compounds. The reported endpoint is percent growth (GI% or GIPRCNT), where numbers from 0 - 100% represent growth inhibition, and numbers from -100% - 0 represent cell death. For example, a value of 40 represents 60% growth inhibition. A value of 0 means no net growth occurred over the course of the experiment. A value of -40 indicates 40% of cells at the beginning of the experiment died by the end of the experiment. A value of -100 means all cells are dead at the end of the experiment.
# NCI-60 Human Tumor Cell Lines Screen was performed using the standard one-dose NCI protocol, which is described in more detail at https://dtp.cancer.gov/discovery_development/nci-60/default.htm.
# Compounds with GIPRCNT values below 10 were considered active. Activity score was based on GIPRCNT using the following formula: […]
# Score is 0 for GIPRCNT values of 100 or above, 50 for GIPRCNT values of 0, and 100 for GIPRCNT values of -100.
row,SMILES,growth
1,Cc1ncc(C(=O)Nc2ccc(CN3CCN(C)CC3)c(C(F)(F)F)c2)cc1C#Cc1cnc(N)c2ncccc12,-9.37% (active)
2,Clc1c(Cl)[n+](Cc2ccc3ccccc3c2)cn1Cc1ccc2ccccc2c1,70.7% (inactive)
3,N=c1c(S(=O)(=O)c2ccccc2)cc2c(=O)n3ccccc3nc2n1CC1CCCO1 (stereo not given),56.4% (inactive)
4,CC1=C(C(=O)Nc2ccccc2)C(c2ccc3c(c2)OCO3)NC(=S)N1 (stereo not given),88.2% (inactive)
5,CC1(C)CC(=O)c2c(nn(-c3ccc(Br)cc3)c2-c2cn(-c3ccccc3)nc2-c2cccnc2)C1,65.4% (inactive)
6,CCCCNc1nnc2n(Cc3ccccc3)c(=O)c3c4c(sc3n12)CCCC4,34.2% (inactive)
7,CS(=O)(=O)c1nnc(-c2ccccc2)s1,-71.4% (active)
8,CCOc1cccc(/C=N/NC(=O)c2cccc(Nc3ccnc(C(F)(F)F)c3)c2)c1O,17.3% (inactive)
9,COc1cc(C2C(C(=O)OCc3ccccc3)=C(C)NC(C)=C2C(=O)OCc2ccccc2)cc(OC)c1OC,18.5% (inactive)
10,C=C1C(=O)O[C@H]2[C@H]1CC/C(COC(=O)CSCSCC(=O)OC/C1=C/CC[C@@]3(C)O[C@H]3[C@H]3OC(=O)C(=C)[C@@H]3CC1)=C\CC[C@@]1(C)O[C@@H]21,-0.857% (active)
11,COc1ccc(-c2nn(-c3ccccc3)cc2/C=C/C(=O)NNC(=O)Nc2ccc(C)cc2)cc1,84.2% (inactive)
12,CCN1C(=O)N(CC)C2C1NN=c1s/c(=C3\C(=O)N(CCC(C)C)c4ccccc43)c(=O)n12 (stereo not given),29.5% (inactive)
13,Cc1ccc(-c2nc(SCc3nc4cc(Cl)c(Cl)cc4[nH]3)[nH]c(=O)c2C#N)cc1,81.7% (inactive)
14,Cc1ccc(-c2nc3nc(-c4ccccc4)nc(N4CCCN(S(C)(=O)=O)CC4)c3o2)cc1,59.3% (inactive)
15,Cc1cccc(N2CCC(=O)NC2=S)c1,88.2% (inactive)
16,CN(C)CCCC1(c2ccc(F)cc2)OCc2cc(-c3ccc4cc[nH]c4c3)ccc21 (stereo not given),30.2% (inactive)
17,CCOc1c(OC)cc2c(c1O)C(=O)N[C@@H]1[C@@H](O)[C@@H](O)[C@H](O)C[C@@H]21,92.9% (inactive)
18,Cc1ccc(S(=O)(=O)OCCCOS(=O)(=O)c2ccc(C)cc2)cc1,71.3% (inactive)
19,Nc1ccc(-c2csc(-n3[nH]c(=O)ccc3=O)n2)cc1,84.1% (inactive)
20,CC(=C(c1ccc(OCCN2CCCCC2)cc1)c1ccc(OCCN2CCCCC2)cc1)c1ccc(Cl)cc1,-96% (active)

row,SMILES,growth
1,COc1ccc(/C=C/c2ccc3ccccc3n2)c(OC)c1,65.4% (inactive)
2,CCCCCCCC/C=C\CCCCCCCCOc1ccc(CC(=O)NCC[N+]2(C)CCOCC2)cc1,93.5% (inactive)
3,CC1(C)CC[C@]2(C(=O)N[C@H](CO)Cc3ccccc3)CC[C@]3(C)C(=CC[C@@H]4[C@@]5(C)CCCNC(C)(C)[C@@H]5CC[C@]43C)[C@@H]2C1,66.5% (inactive)
4,FC(F)(F)Oc1cccc(-c2cnc3ccc(-c4ccncc4)nn23)c1,0.42% (active)
5,COc1ccc(-c2cc(-c3ccccc3)nc(N3CCN(CCNc4ccnc5cc(Cl)ccc45)CC3)n2)cc1,-4.9% (active)
6,O=C(CI)NC(=O)NC(=O)NCc1ccccc1,-20.6% (active)
7,CC1=CCC(OC(=O)C(C)(C)CC(O)(C(C)O)C(O)C2(C)C=CC(Cc3ccc(C(C)C)cc3)(C(C)C)CC2)(C(C)C)CC1 (stereo not given),81.5% (inactive)
8,N#C/C(=C\C=C\c1ccc(-c2cc(Cl)ccc2Cl)o1)c1nc2ccccc2s1,68.2% (inactive)
9,COc1ccc(CNc2c3ccccc3nc3ccccc23)c(OC)c1,28% (inactive)
10,O=c1cc(-c2ccccc2)[nH]c2ncc(-c3ccc(F)cc3)n12,69.2% (inactive)
11,CN(C)c1ccc(-c2nc(-c3ccccc3)c(-c3ccccc3)[nH]2)cc1,84.8% (inactive)
12,O=C1c2cccc3cccc(c23)C(=O)N1C/C=C/c1ccc2c3c(cccc13)C(=O)N(CCO)C2=O,48.1% (inactive)
13,CN1CCN(CCCOc2cccc3nc(Nc4ccc(F)c(F)c4)ccc23)CC1,-54.3% (active)
14,C=C(C)[C@@H]1CCC[C@]2(C(=O)O)CC[C@]3(C)[C@@H](CC[C@@H]4[C@@]5(C)C/C(=C/c6ccncc6)C(=O)C(C)(C)[C@@H]5CC[C@]43C)[C@@H]12,19.7% (inactive)
15,C#Cc1cccc(Nc2nc(C)nc3cc(NC(=O)CCl)ccc23)c1,-91.8% (active)
16,CCN1CCN(CCNc2nccc(-c3c(-c4ccc(F)c(OC)c4)nc4sccn34)n2)S1(=O)=O,86.9% (inactive)
17,N#Cc1cncc(-c2ccc3ncnc(Nc4cccc(Cl)c4)c3c2)c1,71% (inactive)
18,O=C1/C(=C/c2ccccn2)NC(=S)N1c1ccccc1Cl,36.4% (inactive)
19,CC(C)(C)c1cc(Cl)c(O)c(CNCCO)c1,99.7% (inactive)
20,CC(=O)c1ccc(Nc2nccc(-c3ccc4ccccc4c3)n2)cc1,86.1% (inactive)
